From PubChem BioAssay (NCI) come the findings set out here.

Some test systems named below: NCI-H23 lung; NCI-H226 lung; NCI-H322M lung; HOP-62 NSCLC; NCI-H460 lung; HOP-92 NSCLC; NCI-H522 lung; A549/ATCC NSCLC; 786-0 renal; COLO 205 colon; DU-145 prostate; K-562 leukemia; MDA-MB-231 breast; RXF 393 renal; SF-268 CNS; SF-295 CNS; SF-539 CNS; M14 melanoma; MALME-3M melanoma.
Assay in all cases: NCI-60 one-dose screen, 48 h (100 = growth as untreated, 0 = no growth, -100 = all killed)
Common to all, as to settings: 10 µM unless noted

The structures appear in SMILES notation. Compounds without any hit were thinned out: in the full panel of roughly 83,000, 20% have a hit.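 Growth was measured after 48 h exposure to one concentration of compound in 96-well plates. Values under 10 count as active.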 A number with no mark means an inactive call. Calls of active or inactive are those of the source.

As for `Cc1ccc(-c2nc3ccc(Cl)cn3c2NC2CCCCC2)o1`, the growth is 81.3% with NCI-H23 lung; 84.5% in the experiment with NCI-H226 lung; 93.1% with NCI-H322M lung; 87% with HOP-62 NSCLC; 97.6% with NCI-H460 lung; 73.1% in the experiment with HOP-92 NSCLC. Also, the growth with NCI-H522 lung is 57.3%; in the experiment with A549/ATCC NSCLC, 79.5%; in the experiment with 786-0 renal, 87.8%; with COLO 205 colon, 79.6%; in the experiment on DU-145 prostate, 104%; in the experiment with K-562 leukemia it was 74.5%. Besides, the growth in the experiment with MDA-MB-231 breast is 84.7%; in the experiment on RXF 393 renal it was 83.1%; with SF-268 CNS, 80%; with SF-295 CNS, 91.3%; with SF-539 CNS it was 95.4%; with M14 melanoma, 101%.
As for `O=C1CC(c2ccc3c(c2)OCO3)c2ncn(-c3ccc(Cl)cc3)c2N1` (configuration not stated), the growth was 41% in the experiment on NCI-H23 lung; 69.8% in the experiment on NCI-H226 lung; 51.9% in the experiment on NCI-H322M lung; 60.3% in the experiment on HOP-62 NSCLC; 14.3% in the experiment with NCI-H460 lung; 69.7% with HOP-92 NSCLC. Moreover, the growth in the experiment on NCI-H522 lung was -19.2% (active); in the experiment on A549/ATCC NSCLC, 48.7%; in the experiment with 786-0 renal, 38.4%; in the experiment on COLO 205 colon, 99.5%; in the experiment with DU-145 prostate, 18.3%; in the experiment with K-562 leukemia, 14.3%. For the same compound, the growth is 62.6% with MALME-3M melanoma; 44.3% in the experiment with MDA-MB-231 breast; 44.4% in the experiment on SF-268 CNS; 70.8% in the experiment with SF-295 CNS; 1.25% (active) in the experiment with SF-539 CNS; -2.01% (active) in the experiment with M14 melanoma.
`COc1cnc2c(c1)C(=O)c1c-2n(CCCN2CCC(O)CC2)c(=O)c2cc(Cl)ccc12`: the growth with NCI-H23 lung is 11.8%; in the experiment on NCI-H226 lung, 39.3%; with NCI-H322M lung, 46.4%; in the experiment with HOP-62 NSCLC, 23.6%; with NCI-H460 lung, -60.8% (active); in the experiment on HOP-92 NSCLC, 77.3%. Besides, the growth was 32.4% in the experiment with NCI-H522 lung; -65.8% (active) in the experiment with A549/ATCC NSCLC; 4.34% (active) with 786-0 renal; 47.1% in the experiment on COLO 205 colon; 22.8% in the experiment on DU-145 prostate; -38.7% (active) with K-562 leukemia. The growth in the experiment with MDA-MB-231 breast is -28.4% (active); in the experiment with RXF 393 renal, 28.2%; with SF-268 CNS it was 34.7%; in the experiment with SF-295 CNS, 17.8%; in the experiment with SF-539 CNS, 14.7%; with M14 melanoma, 30.9%.
With `CC1(O)CCC(Nc2cc(-c3ccc(C(F)(F)F)cc3)c(C#N)c3nc4ccccc4n23)CC1` (configuration not stated), the growth with NCI-H23 lung was 81.9%; in the experiment with NCI-H226 lung, 71%; with NCI-H322M lung, 89.9%; in the experiment on HOP-62 NSCLC it was 64.7%; in the experiment with NCI-H460 lung it was 68.7%; in the experiment with HOP-92 NSCLC, 52.5%. The growth with NCI-H522 lung was 63.2%; in the experiment with A549/ATCC NSCLC it was 56%; in the experiment on 786-0 renal it was 70.7%; in the experiment on COLO 205 colon, 61%; in the experiment on DU-145 prostate, 67.8%; in the experiment on K-562 leukemia, 73.1%. The growth in the experiment with MDA-MB-231 breast is 50.4%; with RXF 393 renal, 53.2%; in the experiment with SF-268 CNS, 64.5%; with SF-295 CNS, 51.9%; in the experiment with SF-539 CNS it was 63.4%; in the experiment with M14 melanoma, 91.2%.
Consider `COc1cc(C(=O)NNC(=O)c2ccc(NC(=O)CCl)cc2)cc(OC)c1OC`, for which the growth was 78.9% in the experiment with NCI-H23 lung; 95.5% in the experiment on NCI-H226 lung; 88.5% in the experiment on NCI-H322M lung; 72.7% in the experiment with HOP-62 NSCLC; 99.5% with NCI-H460 lung; 99% in the experiment on HOP-92 NSCLC. For the same compound, the growth in the experiment on NCI-H522 lung is -34.4% (active); with A549/ATCC NSCLC, 77%; in the experiment on 786-0 renal, 95.3%; in the experiment on COLO 205 colon, 106%; in the experiment with DU-145 prostate, 91%; in the experiment with K-562 leukemia, 53.7%. The growth in the experiment with MDA-MB-231 breast is 51.1%; with RXF 393 renal it was 92.9%; in the experiment on SF-268 CNS, 76.8%; with SF-295 CNS, 93.7%; with SF-539 CNS, 91.5%; in the experiment with M14 melanoma it was 82.6%.
On to `CCc1ccc(/C=C/c2ccc(O)c3ncccc23)[n+](C)c1`, for which the growth in the experiment on NCI-H23 lung was 21%; in the experiment with NCI-H226 lung, 24.2%; in the experiment with NCI-H322M lung it was 48.7%; in the experiment on HOP-62 NSCLC, 24.5%; in the experiment with NCI-H460 lung, 17.2%; with HOP-92 NSCLC, 83.6%. For the same compound, the growth in the experiment with NCI-H522 lung was 1.23% (active); in the experiment with A549/ATCC NSCLC it was 18.3%; with 786-0 renal it was 89.4%; in the experiment with COLO 205 colon, 70.9%; in the experiment on DU-145 prostate it was 42.8%; with MALME-3M melanoma, 63.5%. In addition, the growth in the experiment with MDA-MB-231 breast was 90.9%; in the experiment with SF-268 CNS, 47.7%; in the experiment with SF-295 CNS, 58.5%; in the experiment with SF-539 CNS, 62.7%; in the experiment with M14 melanoma, 47.6%.
On to `CCNCCNc1cc(-c2ccc(Cl)c(Cl)c2)c(C#N)c2nc3ccccc3n12`, for which the growth in the experiment on NCI-H23 lung is -72.8% (active); in the experiment on NCI-H226 lung, -74.2% (active); with NCI-H322M lung, -83.5% (active); in the experiment on HOP-62 NSCLC it was -75.6% (active); in the experiment on NCI-H460 lung, -71.2% (active); with HOP-92 NSCLC, -85.8% (active). Besides, the growth with NCI-H522 lung was -78.1% (active); with A549/ATCC NSCLC it was -87.3% (active); in the experiment on 786-0 renal, -84.8% (active); in the experiment on COLO 205 colon it was -83.7% (active); in the experiment on DU-145 prostate, -93.7% (active); with K-562 leukemia it was -65.3% (active). Further, the growth in the experiment with MDA-MB-231 breast is -77.5% (active); in the experiment on RXF 393 renal, -91% (active); with SF-268 CNS, -79.6% (active); with SF-295 CNS it was -92.3% (active); with SF-539 CNS, -87.5% (active).
Consider `Clc1nc(Cl)c2ncn(C/C=C\Cn3cnc4c(Cl)nc(Cl)nc43)c2n1`, for which the growth in the experiment with NCI-H23 lung is 9.28% (active); with NCI-H226 lung it was -59.2% (active); with NCI-H322M lung, 21.4%; with HOP-62 NSCLC, 23.4%; in the experiment on NCI-H460 lung it was 3.79% (active); with HOP-92 NSCLC it was -34.2% (active). In addition, the growth with NCI-H522 lung was -76.7% (active); in the experiment on A549/ATCC NSCLC, -7.32% (active); in the experiment with 786-0 renal it was -9.15% (active); in the experiment on COLO 205 colon, -41.1% (active); in the experiment on DU-145 prostate, -98.4% (active); in the experiment on K-562 leukemia it was -24.8% (active). The growth with MALME-3M melanoma is -72.7% (active); in the experiment on MDA-MB-231 breast, -68.5% (active); in the experiment on SF-268 CNS it was -2.21% (active); in the experiment with SF-295 CNS, -32.9% (active); in the experiment with SF-539 CNS, -52.9% (active); in the experiment on M14 melanoma, -32.9% (active).
